Laboratory results taken from PubChem BioAssay (NCI).
Values joined by “and” are separate entries in the source; they are usually repeats but may differ in a detail not shown here. Equal entries are not always repeated. This is part of a sample that, as a whole, favours compounds with a hit. Of some 83,000 tested, about 20% had one in any assay.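 Growth was measured after 48 h exposure to one concentration of compound in 96-well plates. Values under 10 count as active.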 Active and inactive are the calls of the source.

Tests used:
Assay in all cases: NCI-60 one-dose screen, 48 h (100 = growth as untreated, 0 = no growth, -100 = all killed)
Conditions in all cases: 10 µM unless noted
[1] = system: SR leukemia
[2] = system: RPMI-8226 leukemia
[3] = system: OVCAR-8 ovarian
[4] = system: OVCAR-5 ovarian
[5] = system: OVCAR-4 ovarian
[6] = system: IGROV1 ovarian
[7] = system: OVCAR-3 ovarian
[8] = system: HS 578T breast
[9] = system: NCI/ADR-RES ovarian
[10] = system: T-47D breast
[11] = system: BT-549 breast
[12] = system: MDA-MB-435 melanoma
[13] = system: SW-620 colon
[14] = system: MCF7 breast
[15] = system: HCT-116 colon
[16] = system: HCC-2998 colon
[17] = system: KM12 colon
[18] = system: SK-OV-3 ovarian

Measured: growth

COC1/C=C/OC2(C)Oc3c(C)c(O)c4c(O)c(c(C=NOC(c5ccccc5)c5ccccc5)c(O)c4c3C2=O)NC(=O)/C(C)=C/C=C/C(C)C(O)C(C)C(O)C(C)C(OC(C)=O)C1C (stereo not drawn)
active: [1] -5.09% | [2] 3.28% | [8] -5.16% | [10] -82.7% | [16] -38.8% | [17] 5.8%
inactive: [3] 24.8% | [4] 38.1% | [5] 15.2% | [6] 29.8% | [7] 11.9% | [9] 28.9% | [11] 32.7% | [12] 11.5% | [13] 18.3% | [14] 10.9% | [15] 10.9%

CN(C)c1ccc2nc3ccc(=O)cc-3sc2c1
active: [5] 2.9% | [7] -7.17% and -6.79% | [14] -1.53% and 1.73% | [15] 2.57% and 9.4%
inactive: [2] 12.8% and 13.8% | [4] 86.6% and 88.5% | [18] 81.7% and 93.7% | [8] 79.4% and 79.2% | [9] 14.7% and 46.2% | [10] 28% and 38.8% | [11] 52.5% and 47.1% | [13] 31.9% and 47.4% | [16] 18.1% and 39.7% | [17] 30.4% and 32.8%
40.7% (inactive) and -65.2% (active): [12]
7.73% (active) and 17.9% (inactive): [1]
28.1% (inactive) and 6.61% (active): [3]

CCCN1C(=O)/C(=c2\sc3n(c2=O)NC2C(N=3)N(CC)C(=O)N2CC)c2ccccc21 (stereo not drawn)
active: [7] 9.19% | [9] 8.06% | [12] -10.6%
inactive: [1] 30.6% | [2] 45.5% | [3] 35.7% | [4] 39.6% | [5] 63% | [18] 63.6% | [8] 27.8% | [10] 26.2% | [11] 62.8% | [13] 31.5% | [14] 17.5% | [15] 15.6% | [16] 30.4% | [17] 30.3%

COc1ccc(/C=N/C2=C(C#N)C(c3ccccc3)c3c(ccc4ccccc34)O2)cc1 (stereo not drawn)
active: [2] -2.96% | [7] -11% | [12] -59.2%
inactive: [1] 17.5% | [3] 37.6% | [4] 48.8% | [5] 52.3% | [18] 45.3% | [8] 17.5% | [9] 10.3% | [10] 36.3% | [11] 35.7% | [13] 29.4% | [14] 15.4% | [15] 24.8% | [16] 48.8% | [17] 29.1%

CC(=O)N1N=C(c2ccc(Nc3nc(Nc4ccc(F)cc4)nc(Nc4ccc(F)cc4)n3)cc2)CC1c1ccccc1 (stereo not drawn)
inactive: [1] 23.3% | [2] 33.9% | [3] 83% | [4] 72.3% | [5] 95.3% | [6] 117% | [7] 141% | [8] 94.8% | [9] 72.8% | [10] 56.2% | [12] 105% | [13] 95.7% | [14] 66.2% | [15] 80.7% | [16] 94.3% | [17] 89.1%

O=C(NCc1cccnc1)/C(=C\c1ccc(Br)cc1)S(=O)(=O)c1ccccc1
active: [3] 3.01% | [4] -41.3% | [5] 0.235% | [6] -11.3% | [7] -96.7% | [9] 2.59% | [10] -64.6% | [11] -21.2% | [12] -14.9% | [13] -74% | [14] -44.4% | [15] -76% | [16] -76.5% | [17] -48.1%
inactive: [1] 55.9% | [2] 26.7% | [8] 14.9%

Nc1n[nH]c2cccc(C#Cc3cccc(C(=O)Nc4ccc(CN5CCOCC5)c(C(F)(F)F)c4)c3)c12
inactive: [1] 36.1% | [2] 16.4% | [3] 12.5% | [4] 41.2% | [5] 47.2% | [18] 88.8% | [7] 60.5% | [8] 29.5% | [9] 18.4% | [11] 23.7% | [12] 38.7% | [13] 49.3% | [14] 33.4% | [15] 13.3% | [16] 26.9% | [17] 19%
active: [10] 6.17%
